Bioassay records from PubChem BioAssay.
Hits are enriched below; roughly 12% of the tested compounds scored in any of these assays.
BAZ2B block – qHTS Assay for Inhibitors of BAZ2B; Bromodomain adjacent to zinc finger domain protein 2B (Homo sapiens), Q9UIF8; AlphaScreen BAZ2B-H3K14Ac peptide displacement; Potency, µM (doses to about 114 µM), for inactives: top-dose activity change, negative = inhibition, usual class: inhibitors; 360,000 compounds, 4.4% hits; also: % is scaled to controls: 0 for no effect and ±100 for the full control effect; nearly all actives have a fitted effect of over 60% in size
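Inhibition is scored as reduced AlphaScreen emission. The BAZ2B/b-H3(5-23)K14Ac complex (50 nM each) in PBS pH 7.4, 0.01% Tween-20 meets compound (up to 110 uM) for 30 min at RT before bead addition.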
HP1b chromo inh – HTS for Inhibitors of HP1-beta Chromodomain Interactions with Methylated Histone Tails; Chromobox protein homolog 1 (Homo sapiens), P83916; AlphaScreen HP1-beta / biotin-H3K9me3 peptide binding; Potency, µM (highest dose often 114 µM), without a hit: top-dose activity change, negative = inhibition, actives largely listed as inhibitors; 390,000 compounds, 0.56% hits; AID 540317, 2011; also: nearly all actives have a fitted effect of over 70% in size
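Compound inhibition of the preformed complex between 50 nM HP1-beta and 50 nM biotinylated H3K9me3 peptide was read by AlphaScreen. Buffer was PBS pH 7.4 with 0.01% Tween-20. Incubations ran 30 min at room temperature, with 10 ug/mL donor/acceptor beads.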
Sfp inh – qHTS Assay for Inhibitors of Bacillus subtilis Sfp phosphopantetheinyl transferase (PPTase) | Biochemical Sfp PPTase activity, qHTS | 4'-phosphopantetheinyl transferase ffp (Bacillus subtilis), Q9F4F7 | Potency, µM, inactives show largest response in the series, negative = inhibition, hits mostly inhibitors | 310,000 compounds, 3.5% hits | AID 1490, 2009;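 also: the enzyme is Sfp with the accession as filed and its product quenches rhodamine fluorescence; 0% = enzyme reaction without inhibitor and -100% = no enzyme wells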
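Fluorescence-quenching assay with 15 nM Sfp, 5 uM rhodamine-CoA and 12.5 uM BHQ-2-labelled ybbR peptide in pH 7.6 Hepes/MgCl2 buffer. Enzyme was pre-incubated with compound for 15 min at room temperature. Rate was taken from the 30-min fluorescence change (525/598 nm).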
G9a block – qHTS Assay for Inhibitors of Histone Lysine Methyltransferase G9a | G9a H3K9 monomethylation, AlphaScreen, 2 h | Potency, µM (doses to about 102 µM), for inactives: at the highest dose activity, negative = inhibition, actives largely listed as inhibitors | 350,000 compounds, 8.8% hits; also: % is scaled to controls: 0 for no effect and ±100 for the full control effect; nearly all actives have a fitted effect of over 75% in size
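Enzyme 20 nM + cpd, 15 min RT; add b-H3K9 pep 500 nM / SAM 20 uM; 2 h RT; anti-H3K9me1 Ab 0.5 ug/mL + SA donor / anti-rabbit acceptor beads 20 ug/mL each, 10 min; AlphaScreen read.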
TDP1 block – qHTS Assay for Inhibitors of Tyrosyl-DNA Phosphodiesterase (TDP1) | recombinant TDP1, AlphaScreen DNA substrate cleavage | Tyrosyl-DNA phosphodiesterase 1 (Homo sapiens), Q9NUW8 | AID 485290, 2010 | Potency, µM (titrated, usually from 130 µM), without a hit: top-dose activity change, negative = inhibition, actives largely listed as inhibitors | 350,000 compounds, 0.28% hits; also: % is scaled to controls: 0 for no effect and ±100 for the full control effect; nearly all actives have a fitted effect of over 40% in size
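Recombinant E. coli-expressed Tdp1 (1 nM) preincubated with compound 15 min at RT, then 5'-biotin/3'-phosphotyrosine-FITC DNA substrate (15 nM) added for 5 min. AlphaScreen beads (10 ug/ml) added, 10 min RT; tyrosine-FITC cleavage read as signal loss.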
JMJD2A Tudor – qHTS Assay for Inhibitors of JMJD2A-Tudor Domain; Lysine-specific demethylase 4A (Homo sapiens), O75164; AlphaScreen JMJD2A-Tudor / H3K4me3 peptide binding; Potency, µM (top dose mostly 114 µM), for inactives: at the top dose activity change, negative = inhibition, actives largely listed as inhibitors; 390,000 compounds, 4.4% hits; AID 504339, 2011; also: % is scaled to controls: 0 for no effect and ±100 for the full control effect; nearly all actives have a fitted effect of over 50% in size
Target sequence (O75164 whole entry, looked up, the tested form may be a part): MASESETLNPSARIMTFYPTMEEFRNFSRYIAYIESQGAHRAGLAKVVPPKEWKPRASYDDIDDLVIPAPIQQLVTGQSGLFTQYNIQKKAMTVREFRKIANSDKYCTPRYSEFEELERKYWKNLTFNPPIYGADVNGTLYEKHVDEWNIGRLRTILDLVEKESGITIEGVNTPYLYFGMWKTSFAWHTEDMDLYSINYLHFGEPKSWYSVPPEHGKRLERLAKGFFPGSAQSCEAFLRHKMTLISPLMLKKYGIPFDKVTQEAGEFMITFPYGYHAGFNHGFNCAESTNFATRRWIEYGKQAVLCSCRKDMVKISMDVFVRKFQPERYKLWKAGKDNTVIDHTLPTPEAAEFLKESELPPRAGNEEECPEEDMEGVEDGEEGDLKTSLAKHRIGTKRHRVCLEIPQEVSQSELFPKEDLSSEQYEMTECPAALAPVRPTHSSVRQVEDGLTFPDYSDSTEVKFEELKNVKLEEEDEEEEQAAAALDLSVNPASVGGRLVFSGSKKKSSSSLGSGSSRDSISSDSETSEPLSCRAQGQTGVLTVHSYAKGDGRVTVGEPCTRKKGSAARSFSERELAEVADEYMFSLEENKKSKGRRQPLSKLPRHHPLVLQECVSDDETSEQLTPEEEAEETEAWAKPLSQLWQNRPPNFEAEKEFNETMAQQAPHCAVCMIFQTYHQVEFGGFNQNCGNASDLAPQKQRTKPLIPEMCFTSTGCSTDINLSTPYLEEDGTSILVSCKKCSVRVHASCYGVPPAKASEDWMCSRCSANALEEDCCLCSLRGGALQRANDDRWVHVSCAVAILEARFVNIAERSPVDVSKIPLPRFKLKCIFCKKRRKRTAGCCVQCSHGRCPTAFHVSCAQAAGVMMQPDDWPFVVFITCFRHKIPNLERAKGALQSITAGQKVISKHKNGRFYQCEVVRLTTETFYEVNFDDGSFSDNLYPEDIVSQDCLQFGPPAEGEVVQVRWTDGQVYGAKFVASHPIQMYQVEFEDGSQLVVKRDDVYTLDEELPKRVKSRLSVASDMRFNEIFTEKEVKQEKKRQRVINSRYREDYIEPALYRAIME
The depositor's hits bear a star; [ ] = another dose, or the depositor's remark. Calls follow the shape of the dose curve; as a rule, active = well fitted curve in the direction sought with a large enough effect; inconclusive = small, poorly fitted or top-dose-only effect, or another doubt; inactive = no such curve, though single readings can be large; an effect the other way counts as inactive or inconclusive. Potency is read from the fitted curve at half-maximal effect.

Results for CCOc1cc(N2CCOCC2)c(OCC)cc1NC(=O)c1c(C)noc1C ?
BAZ2B block: -1.8%; HP1b chromo inh: 17.7%; G9a block: 15.8µM*; TDP1 block: 4.0%; JMJD2A Tudor: -16.4%

How did CNC(=S)N/N=C(\C)c1ccc2c(c1)OCCO2 do in these assays?
BAZ2B block: inconclusive; HP1b chromo inh: -1.4%; Sfp inh: 50.1µM*; G9a block: -11.7%[59 µM]; TDP1 block: 5.1%; JMJD2A Tudor: -6.0%

What do the screens show for `NC(=O)c1c(NC(=O)CCCC(=O)O)sc2c1CCCCCC2`?
BAZ2B block: 1.9%; HP1b chromo inh: inconclusive; Sfp inh: 79.4µM*; G9a block: 50.1µM*; TDP1 block: -2.5%; JMJD2A Tudor: -30.9%[57.1 µM]

What do the screens show for `COc1cc(/C=N/NC(=O)Cc2ccc(Br)cc2)cc(OC)c1O`?
BAZ2B block: 2.9%; HP1b chromo inh: 2.1%; Sfp inh: -5.3%; G9a block: 50.1µM*; TDP1 block: -2.4%; JMJD2A Tudor: -1.9%

What do the screens show for `O=C(COc1ccc(/C=N/NS(=O)(=O)c2ccccc2)cc1)N1CCOCC1`?
BAZ2B block: 1.0%; HP1b chromo inh: 11.5%; Sfp inh: -12.5%; G9a block: 39.8µM*; TDP1 block: 10.5%; JMJD2A Tudor: 1.4%

How did Cc1cc(S(=O)(=O)Nc2ccc(C(=O)NCCCN3CCCC3=O)cc2)ccc1F do in these assays?
BAZ2B block: 12.4%; HP1b chromo inh: 20.0%; G9a block: -5.0%; TDP1 block: 1.6%; JMJD2A Tudor: -21.9%

Results for CCN(CC)c1ccc(C2CC(=O)NC3=C2C(=O)CC(C)(C)C3)cc1 (centres undefined) ?
BAZ2B block: -32.7%; HP1b chromo inh: 6.8%; Sfp inh: -2.2%; G9a block: 50.1µM*; TDP1 block: 1.1%; JMJD2A Tudor: -19.0%

What do the screens show for `O=C(CCN1C(=O)c2ccccc2C1=O)N1CCN(Cc2ccc(Cl)cc2Cl)CC1`?
BAZ2B block: 3.8%; HP1b chromo inh: 14.5%; Sfp inh: -5.3%; G9a block: 39.8µM*; TDP1 block: 3.1%; JMJD2A Tudor: -19.3%

How did CCN(c1ccc(NC(=O)COC(=O)c2cccs2)cc1)C(C)C do in these assays?
BAZ2B block: inconclusive; HP1b chromo inh: inconclusive; Sfp inh: -5.5%; G9a block: 11.2µM*; TDP1 block: 1.8%; JMJD2A Tudor: 44.7µM*

Results for O=C(O)COn1c(-c2ccccc2)nc2ccc([N+](=O)[O-])cc21 ?
BAZ2B block: 50.1µM*; HP1b chromo inh: 10.6%; Sfp inh: 25.5%; G9a block: 44.7µM*; TDP1 block: 25.1µM*; JMJD2A Tudor: inconclusive

What do the screens show for `CC(=O)C1=C(C)NC2(O)c3ccccc3C(=O)C12O` (centres undefined)?
BAZ2B block: -16.1%; HP1b chromo inh: 39.6%; Sfp inh: -0.5%; G9a block: -24.6%; TDP1 block: 0.0%; JMJD2A Tudor: 4.4%

What do the screens show for `CN(C)S(=O)(=O)c1cccc(NC(=O)COC(=O)c2cc3ccccc3oc2=O)c1`?
BAZ2B block: 18.2%; HP1b chromo inh: 25.0%; Sfp inh: 16.0%; G9a block: 79.4µM*; TDP1 block: 3.6%; JMJD2A Tudor: -11.3%

What do the screens show for `CCCCc1nn2c(=O)cc(COC(=O)c3cccc(NC(=O)c4cccc(Cl)c4)c3)nc2s1`?
BAZ2B block: -2.6%; HP1b chromo inh: 18.9%; G9a block: 5.0%[12.7 µM]; TDP1 block: 1.2%; JMJD2A Tudor: 4.3%

Results for CC(C)n1c(CSCc2ccc(Cl)cc2Cl)n[nH]c1=S ?
BAZ2B block: inconclusive; HP1b chromo inh: -4.9%; Sfp inh: 7.2%; G9a block: 12.6µM*; TDP1 block: 5.0%; JMJD2A Tudor: -12.0%[57.1 µM]

What do the screens show for `CC1=C(C(=O)Nc2ccccc2)C2(CCCCC2)C(C#N)=C(S)N1`?
BAZ2B block: -32.0%; HP1b chromo inh: 2.0%; Sfp inh: 31.6µM*; G9a block: 7.94µM*; TDP1 block: 6.6%; JMJD2A Tudor: -33.6%

How did COc1ccc(NC(=O)c2cc(-c3ccccc3O)no2)cc1 do in these assays?
BAZ2B block: -28.0%; HP1b chromo inh: -15.8%; G9a block: 12.6µM*; TDP1 block: 5.2%; JMJD2A Tudor: inconclusive

How did CN1CCN(/N=C/c2cccc(Cl)c2Cl)CC1 do in these assays?
BAZ2B block: inconclusive; HP1b chromo inh: -15.6%; Sfp inh: 3.1%; G9a block: 39.8µM*; TDP1 block: 5.5%; JMJD2A Tudor: inconclusive

How did Nc1ncc(Br)cc1S(=O)(=O)NCCC(=O)NC1CCCCC1 do in these assays?
BAZ2B block: -21.9%; HP1b chromo inh: 9.9%; Sfp inh: 6.7%; G9a block: -20.9%; TDP1 block: 5.4%; JMJD2A Tudor: inconclusive

Results for Cc1nc2ccccn2c(=O)c1NC(=O)c1ccccc1Cl ?
BAZ2B block: 7.5%; HP1b chromo inh: 29.6%[57 µM]; G9a block: -10.4%[59 µM]; TDP1 block: 8.1%; JMJD2A Tudor: -17.9%

How did COc1ccccc1/C=C1\SC(=S)N(CCC(=O)Nc2ccc(C(=O)O)c(O)c2)C1=O do in these assays?
BAZ2B block: 50.1µM*; HP1b chromo inh: inconclusive; Sfp inh: -10.4%; G9a block: 50.1µM*; JMJD2A Tudor: inconclusive

What do the screens show for `COc1ccc(-c2nc(-c3ccccc3)nc(N3CCN(C)CC3)c2C#N)cc1`?
BAZ2B block: inconclusive; HP1b chromo inh: -10.3%; Sfp inh: 1.1%; G9a block: -7.9%; TDP1 block: 2.0%; JMJD2A Tudor: inconclusive

Results for CCOc1ccc(NC(=O)C2CCN(c3nc4ccccc4[nH]3)CC2)cc1 ?
BAZ2B block: 27.7%; HP1b chromo inh: 46.9%[57 µM]; G9a block: -6.0%[59 µM]; TDP1 block: 5.4%; JMJD2A Tudor: -14.9%

Results for CCOc1ccc(NC(=O)c2oc3ccccc3c2NC(=O)C(C)Oc2ccccc2)cc1 (centres undefined) ?
BAZ2B block: -16.7%; HP1b chromo inh: 31.1%; G9a block: -4.3%[59 µM]; TDP1 block: 9.0%; JMJD2A Tudor: -8.9%
